Where “and” joins values, the source holds several entries; their conditions need not be identical. Identical values can stand only once. Inconclusive results are not listed. Calls of active or inactive are those of the source. Unless noted, the call rests on the fitted dose curve; in most records, active means well fitted curve in the direction sought with a large enough effect; inconclusive means small, poorly fitted or top-dose-only effect, or another doubt; inactive means no such curve, though single readings can be large; an effect the other way counts as inactive or inconclusive. Some results are limits rather than exact numbers.

The values that follow come from PubChem BioAssay (NCATS).

Assay [1] is described as follows: Cellular Toxicity (caspase-3) Jurkat (AID 655).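 Further: cells exposed to compound for 16 h at 37 °C before reading.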 The note with it: Jurkat caspase-3 activation, luminescence, DMSO = 0%, tamoxifen = 100%; at 92.2 µM (top of the series). The method, boiled down:
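qHTS in human Jurkat T-cell leukemia line: 16 hr compound treatment at 37 °C, caspase-3/7 activity measured by Caspase-Glo luminescence. AC50 derived from Hill equation.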

A short description of assay [2]: Cellular Toxicity (caspase-3) H-4-II-E (AID 663).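 Further: cells exposed to compound for 16 hr before readout.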 The note with it: H-4-II-E rat hepatoma, scaled: DMSO 0%, 100 µM tamoxifen 100%; series mostly up to 92.2 µM. The method, boiled down:
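Luminescence from caspase-cleaved aminoluciferin substrate, read 20 min after reagent addition, reports caspase 3/7 activation in rat H-4-II-E cells after 16 hr compound exposure. Normalized to DMSO (basal) and 100 uM tamoxifen (100%); AC50 from Hill fits.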

A short description of assay [3]: Cellular Toxicity (caspase-3) N2a (AID 665).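 Further: compound exposure lasted 16 h at 37 °C before readout.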 The conditions noted are these: N2a cells, luminescence, normalized: DMSO 0%, 10 µM staurosporine 100%; at 92.2 µM (top of the series). Summed up:
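Mouse N2a neuroblastoma cells, 1500 per well, treated 16 h at 37 °C in complete medium; caspase-3/7 activity by Caspase-Glo luminescence after 1 h. Normalized to DMSO and 10 uM staurosporine; AC50 from Hill fits.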

A short description of assay [4]: Cell Viability - LYMP2-021 (AID 974).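 Further: compound exposure lasts 24 hours at 37 °C; on the % scale 0 is the no-effect control and ±100 the full control effect; nearly all actives have a fitted effect of over 55% in size.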 The conditions noted are these: LYMP2-021 lymphoblastoid cells viability; series mostly up to 92.2 µM. Summed up:
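Human lymphoblastoid LYMP2-021 cells, 2500/well in complete medium, treated 24 hours at 37 C. Intracellular ATP by CellTiter-Glo luminescence (30 min, RT); AC50 from Hill fits of concentration-response.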

The nature of assay [5]: qHTS assay for small molecule antagonists of peroxisome proliferator-activated receptor delta signaling (AID 588535; active means well fitted inhibition curve with a large enough effect in the signal ratio, with a control signal flat, not every such curve was filed as active; the % refers to the signal ratio;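 on max response: cells co-treated with a PPAR-delta agonist as stimulator during compound exposure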). The note with it: HEK293T PPARd-UAS-bla, beta-lactamase FRET ratio, 18 h; 460 nm channel. Summed up: (§1)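 Reporter: UAS-bla under PPAR-delta response element, HEK293T host. Medium: 2% charcoal/dextran FBS. Dosing: titration, 18 hrs, 37 C. Detection: CCF4, 2 hrs RT, 405 ex/460 and 530 em.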
A general note: In qHTS, concentration-response curves come from the screen itself.

For assay [6], the target named is Peroxisome proliferator-activated receptor delta (Homo sapiens) (UniProt Q03181). The description is as above. The note with it: HEK293T PPARd-UAS-bla, beta-lactamase FRET ratio, 18 h; series mostly up to 76.7 µM. Summed up: as §1
Sequence of Peroxisome proliferator-activated receptor delta (Homo sapiens) (Q03181 whole entry, looked up): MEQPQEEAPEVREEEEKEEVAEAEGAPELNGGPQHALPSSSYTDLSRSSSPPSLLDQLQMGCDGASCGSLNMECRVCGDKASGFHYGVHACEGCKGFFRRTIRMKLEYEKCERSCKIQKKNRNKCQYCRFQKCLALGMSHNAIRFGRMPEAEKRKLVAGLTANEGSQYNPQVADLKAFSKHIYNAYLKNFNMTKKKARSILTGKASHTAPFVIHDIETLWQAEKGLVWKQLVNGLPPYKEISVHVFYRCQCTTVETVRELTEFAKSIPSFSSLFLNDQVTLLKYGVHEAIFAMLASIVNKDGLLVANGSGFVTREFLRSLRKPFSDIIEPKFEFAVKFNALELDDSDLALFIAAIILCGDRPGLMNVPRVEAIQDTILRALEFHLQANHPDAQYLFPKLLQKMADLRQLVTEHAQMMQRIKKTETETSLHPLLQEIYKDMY
A short description of assay [7]: Cell Viability - NIH 3T3 (AID 541).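 Further: plate controls were DMSO alone for no effect and tamoxifen positive control for full effect; nearly all actives have a fitted effect of over 25% in size.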 The note with it: NIH 3T3 cell viability, qHTS; activity change, negative = cytotoxicity: at 92.2 µM (top of the series). Summed up: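 Mouse NIH 3T3 fibroblasts, 1000 cells/well, rested 5 hr at 37 °C, then exposed to compound for 40 hr at 37 °C in complete medium. Viability read as intracellular ATP by CellTiter-Glo luminescence; AC50 from Hill-equation fits of concentration-response data.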

Assay [8] in a line: MultiTox-Fluor Cytotoxicity Assay - LYMP1-001 - Dead Cells (AID 946).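 Further: 0% = DMSO and 100% = tetraoctylammonium bromide.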 The note with it: LYMP1-001 lymphoblastoid cells, dead-cell protease fluorescence; series mostly up to 92.2 µM. Summed up: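 Seed 2500 LYMP1-001 cells/well, incubate 5 hr at 37 C; add compound, 16 hr at 37 C; add MultiTox-Fluor reagent, 60 min RT; read dead-cell fluorescence Ex/Em=485/520. Normalize to DMSO and 15 uM tetraoctylammonium bromide.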

Assay [9] concerns the target Bile acid receptor (Homo sapiens) (UniProt Q96RI1). The assay is described as follows: qHTS assay for small molecule antagonists of farnesoid X receptor signaling (AID 588526; calls by dose curve; further: on the % scale 0 is the no-effect control and ±100 the full control effect). The note with it: HEK293T FXR-UAS-bla, beta-lactamase ratio, antagonist mode; series mostly up to 76.7 µM. The method, boiled down: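 Concentration-response titrations were fitted to the Hill equation for half-maximal inhibition and maximal response, with data normalised to 50 uM chenodeoxycholic acid and DMSO control wells. Cells: FXR-UAS-bla HEK293T, dialyzed FBS.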

Assay [10] can be described thus: Cellular Toxicity (caspase-3) SK-N-SH (AID 661). The conditions noted are these: SK-N-SH caspase-3 activation, qHTS, DMSO as zero, staurosporine as full; series mostly up to 91.7 µM. Summed up: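 Human SK-N-SH neuroblastoma cells, 1500/well, were exposed to compounds for 16 hours at 37 °C. Caspase-Glo 3/7 luminescence was normalized to DMSO (basal) and 10 uM staurosporine (100%), and AC50 came from a Hill fit.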

A short description of assay [11]: Cellular Toxicity (caspase-3) Hek293 (AID 664).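 Further: cells exposed to compound for 16 h at 37 °C before readout.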 The note with it: HEK293 caspase-3 activation, DMSO = 0%, 100 µM tamoxifen = 100%; series mostly up to 92.2 µM. Summed up: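 HEK293 cells in complete medium treated 16 h at 37 °C, then Caspase-Glo 3/7 luminescence read after 20 min at room temperature. Normalized to DMSO and 100 uM tamoxifen; AC50 from Hill fit of concentration-response.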

Assay [12] in a line: Cellular Toxicity (caspase-3) Renal Proximal Tubule (AID 667).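 Further: cells exposed to compound for 16 hours at 37 °C before detection.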 The conditions noted are these: renal proximal tubule cells; at 91.7 µM (top of the series), primary cells freshly taken from rat, solvent-only wells 0%, staurosporine 100% unless noted. Summed up: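 Caspase-Glo 3/7 read-out, rat primary kidney proximal tubule cells. Compound exposure 16 h, 37 °C; detection after 1 h at RT. Activity scaled to DMSO and 10 uM staurosporine.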

A short description of assay [13]: Cell Viability - LYMP2-019 (AID 973).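 Further: cells exposed to compound for 24 h at 37 °C; 0% = DMSO alone and full effect = 92 µM tetraoctylammonium bromide; nearly all actives have a fitted effect of over 55% in size.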 The conditions noted are these: LYMP2-019 lymphoblastoid cell line viability; series mostly up to 92.2 µM. Summed up: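 Human lymphoblastoid LYMP2-019 cells (2500/well) preincubated 5 h at 37 C, then treated 24 h at 37 C in complete medium. Viability by CellTiter-Glo ATP luminescence after 30 min at room temperature; AC50 from Hill fits.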

Assay [14] deals with Peroxisome proliferator-activated receptor gamma (Homo sapiens) (UniProt P37231). Description: qHTS assay for small molecule antagonists of peroxisome proliferator-activated receptor gamma signaling (AID 588537; active means well fitted inhibition curve with a large enough effect in the signal ratio, with a control signal flat, not every such curve was filed as active; the % refers to the signal ratio;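 further: reporter cells co-stimulated with 50 nM rosiglitazone agonist during compound treatment; % of control where 0% means no effect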). The conditions noted are these: HEK293 PPARg-UAS-bla, beta-lactamase ratio, antagonist mode; series mostly up to 76.8 µM. The method, boiled down: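 We seeded GeneBLAzer HEK293 reporter cells at 3000 per well, allowed 6-6.5 h attachment at 37 C, then co-treated with test compound titrations and 50 nM rosiglitazone overnight (16 h). Inhibition was quantified from 460/530 nm emission ratios.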
Sequence of Peroxisome proliferator-activated receptor gamma (Homo sapiens) (P37231 whole entry, looked up): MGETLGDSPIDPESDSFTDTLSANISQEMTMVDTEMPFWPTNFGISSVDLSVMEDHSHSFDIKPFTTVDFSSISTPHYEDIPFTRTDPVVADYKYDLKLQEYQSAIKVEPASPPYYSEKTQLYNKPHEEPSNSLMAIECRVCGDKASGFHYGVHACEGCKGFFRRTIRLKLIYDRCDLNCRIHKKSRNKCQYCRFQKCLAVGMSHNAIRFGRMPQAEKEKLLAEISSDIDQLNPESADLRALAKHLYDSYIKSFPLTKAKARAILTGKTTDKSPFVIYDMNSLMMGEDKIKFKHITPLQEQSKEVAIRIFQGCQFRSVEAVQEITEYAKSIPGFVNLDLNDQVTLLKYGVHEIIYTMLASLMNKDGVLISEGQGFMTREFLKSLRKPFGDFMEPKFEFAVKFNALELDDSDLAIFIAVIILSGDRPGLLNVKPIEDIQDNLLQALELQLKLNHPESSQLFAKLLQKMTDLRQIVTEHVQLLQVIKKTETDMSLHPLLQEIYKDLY

For assay [15], the target named is Vitamin D3 receptor (Homo sapiens) (UniProt P11473). Description: qHTS assay for small molecule antagonists of vitamin D receptor signaling (AID 588541; calls by dose curve;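 further: receptor activated by calcitriol during compound treatment; on the % scale 0 is the no-effect control and ±100 the full control effect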). The conditions noted are these: HEK293T VDR-UAS-bla, beta-lactamase ratio, antagonist mode; series mostly up to 76.7 µM. The method, boiled down:
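VDR-UAS-bla HEK293T cells (2000/well, 2% charcoal-stripped FBS) were treated with titrated compounds plus 1-alpha,25-dihydroxyvitamin D3 (50 nM or 3 nM final) for 16 h at 37 C. CCF4 beta-lactamase fluorescence was read; Hill fits gave IC50.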

Assay [16] has the same target. The assay is described as follows: qHTS assay for small molecule agonists of vitamin D receptor signaling (AID 588543; calls by dose curve;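 further: 0% = DMSO basal and 100% = reference agonist control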). The conditions noted are these: HEK293T VDR-UAS-bla, beta-lactamase ratio, 16 h; series mostly up to 76.8 µM. The method, boiled down: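 Measured: β-lactamase reporter activity (CCF4, 405 nm excitation, 460/530 nm emission) in HEK293T VDR-UAS-bla cells after 16 h compound exposure at 37 °C. Normalization against 50 nM 1α,25-dihydroxyvitamin D3 and DMSO; Hill-fit EC50.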

Assay [17] is described as follows: Cellular Toxicity (caspase-3) BJ (AID 658). The conditions noted are these: BJ fibroblasts, luminescence, normalized: DMSO 0%, staurosporine 100%; series mostly up to 91.7 µM. Summed up:
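Luminescent aminoluciferin-substrate cleavage reports caspase 3/7 activity in normal human BJ fibroblasts after 16 hr compound exposure at 37 °C. Normalized to DMSO (basal) and 10 uM staurosporine (100%); AC50 from Hill fit of concentration-response.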

The nature of assay [18]: qHTS assay for small molecule agonists of the antioxidant response element (ARE) signaling pathway (AID 651741; active means well fitted activation curve with a large enough effect in the signal ratio; the % refers to the signal ratio; further: % of control where 0% means no effect). The note with it: HepG2 ARE-bla reporter, beta-lactamase FRET ratio, 16 h; series mostly up to 96 µM. The method, boiled down: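 Compounds in DMSO are pinned onto HepG2 ARE-bla cells (2,000/well) that were preincubated 5 h; plates stay 16 h at 37 C, then beta-lactamase activity is detected with LiveBLAzer B/G substrate by fluorescence.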

The nature of assay [19]: Cell Viability - SK-N-SH (AID 435; calls by dose curve;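 further: potency means the concentration at half of the fitted maximal effect; compound exposure lasted 40 h at 37 °C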). The note with it: SK-N-SH neuroblastoma cell viability qHTS. Summed up:
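Human neuroblastoma line, 40 h exposure at 37 °C, ATP quantified via luciferase luminescence; DMSO and 100 uM tamoxifen define 0 and 100% inhibition for AC50 fitting.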

Sequence of Bile acid receptor (Homo sapiens) (Q96RI1 whole entry, looked up): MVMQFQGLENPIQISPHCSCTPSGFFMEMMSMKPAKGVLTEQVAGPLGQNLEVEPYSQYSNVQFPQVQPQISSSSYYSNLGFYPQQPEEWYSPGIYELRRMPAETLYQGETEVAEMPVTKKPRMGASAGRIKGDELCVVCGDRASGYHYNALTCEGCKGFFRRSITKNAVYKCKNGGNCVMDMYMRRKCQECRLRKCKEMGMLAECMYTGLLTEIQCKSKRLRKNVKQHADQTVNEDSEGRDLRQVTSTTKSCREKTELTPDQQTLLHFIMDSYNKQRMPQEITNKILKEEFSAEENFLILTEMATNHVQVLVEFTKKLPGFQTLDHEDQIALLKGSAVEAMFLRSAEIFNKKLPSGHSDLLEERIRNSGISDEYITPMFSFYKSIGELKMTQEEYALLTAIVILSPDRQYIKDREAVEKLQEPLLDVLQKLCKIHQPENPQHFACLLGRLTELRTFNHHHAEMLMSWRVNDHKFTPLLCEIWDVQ
Sequence of Vitamin D3 receptor (Homo sapiens) (P11473 whole entry, looked up): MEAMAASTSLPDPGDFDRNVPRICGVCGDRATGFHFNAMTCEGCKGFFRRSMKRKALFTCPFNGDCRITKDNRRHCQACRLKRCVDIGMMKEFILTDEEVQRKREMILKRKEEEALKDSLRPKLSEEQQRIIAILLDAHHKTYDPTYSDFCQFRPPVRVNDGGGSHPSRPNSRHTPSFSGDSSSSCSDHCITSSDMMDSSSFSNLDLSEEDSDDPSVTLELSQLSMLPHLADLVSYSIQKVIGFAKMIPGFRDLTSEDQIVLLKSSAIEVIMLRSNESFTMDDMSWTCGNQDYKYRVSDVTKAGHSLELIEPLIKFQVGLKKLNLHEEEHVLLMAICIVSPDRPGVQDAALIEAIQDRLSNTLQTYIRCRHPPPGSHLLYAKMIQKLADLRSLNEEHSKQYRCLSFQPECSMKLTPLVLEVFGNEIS

For the molecule `COc1ccc(N)cc1`, the caspase-3 activation in assay [1] was 2.07% (inactive) and 0.631% (inactive); in [3], 1.03% (inactive) and -0.467% (inactive). Besides, the molecule was called inactive in assay [2]. The Potency result in [4] and in [6] was “inactive” each time. In addition, in [5], the max response is 35%.

For the molecule `CCCCCCCC(=O)Cl`, in assay [7], the activity change, negative = cytotoxicity is 5.37% (inactive). Also, the figures for the caspase-3 activation in [1] and in [3] were -0.927% (inactive) and -0.621% (inactive), respectively. For the same molecule, the Potency entry in [8] was “inactive”. The result in assay [9] was inactive.

Consider `C1CCC2CCCCC2C1` (centres undefined), for which the activity change, negative = cytotoxicity in [7] was -13.5% (inactive). The results for the caspase-3 activation in [1], in assay [3] and in [12] were 1.3% (inactive), -0.192% (inactive) and -7.58% (inactive), respectively. In addition, the molecule was called inactive in assay [10], in [11], in [9], in assay [15] and in assay [16]. For the same molecule, the Potency result in assay [13], in [4], in assay [6] and in assay [14] was “inactive” in each case. Further, the max response in [5] is -10.8%.

Consider `C=CC(C)=O`, for which the results for the caspase-3 activation in assay [1] and in [12] were -0.622% (inactive) and -2.96% (inactive), respectively. Further, the outcome in assay [17], in assay [10], in [2], in assay [11] and in assay [9] was inactive. In addition, the Potency result in assay [4], in [6] and in [18] was “inactive” throughout. The max response in assay [5] was found to be 6.99%.

Consider `C=CC1CC=CCC1` (centres undefined), for which the caspase-3 activation was 0.736% (inactive) in assay [1] and 5.69% (inactive) in assay [12]. The Potency result in assay [13], in assay [4], in assay [6], in assay [14] and in [18] was “inactive” in each case. For the same molecule, the result in assay [9], in assay [15] and in assay [16] was inactive. The max response in assay [5] is 33.6% and -2.58%.

On to `CCN(CC)c1ccccc1`, for which the activity change, negative = cytotoxicity in assay [7] is 4.17% (inactive). The outcome in [17], in assay [2], in assay [11], in [9], in assay [15] and in [16] was inactive. The caspase-3 activation in assay [12] is 2.98% (inactive). The Potency result in [8], in assay [13], in assay [4] and in assay [18] was “inactive” throughout.

Consider `C=CC(=O)OCC`, for which, in assay [19], the Potency is > 92 µM (inactive). Besides, the caspase-3 activation in assay [1] is -0.667% (inactive); in [3], -1.92% (inactive). Also, the result in [17], in assay [11] and in assay [9] was inactive. Moreover, the Potency entry in [13], in [4], in assay [6], in [14] and in [18] was “inactive” in each case. In addition, in [5], the max response was determined as 26.1%.

Turning to `C[N+](C)(C)Cc1ccccc1`, the activity change, negative = cytotoxicity in assay [7] was -12.6% (inactive). The caspase-3 activation in assay [1] was 0.448% (inactive); in assay [12], 4.55% [at 91.7 µM] (inactive). The outcome in assay [17], in [10], in assay [2], in assay [11], in assay [9] and in assay [15] was inactive. Besides, the outcome in assay [16] was inactive. The max response in [5] is -16.9% and 15.9%. Moreover, the Potency result in assay [6], in assay [14] and in [18] was “inactive” each time.

With `CCCSC(=O)Cl`, the caspase-3 activation was 0.745% (inactive) in [1] and -1.31% (inactive) in assay [3]. Moreover, the result in assay [17], in assay [10], in [2], in assay [9], in assay [15] and in assay [16] was inactive. Further, the Potency entry in [18] is “inactive”.
